Hits are enriched below; roughly 19% of the tested compounds scored in any of these assays.
HT1080NT lethal – qHTS for induction of synthetic lethality in tumor cells producing 2HG: qHTS for the HT-1080-NT fibrosarcoma cell line; HT-1080-NT fibrosarcoma viability, CellTiter-Glo ATP luminescence, 48 h; Potency, µM (doses to about 46.1 µM), for the others: at the top dose activity, negative = less viability, actives largely listed as cytotoxic; actives 1.6% (n = 360,000); AID 686970, 2013;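 note: NT is the 2HG producing partner of a matched IDH1 knockdown line; 0% = DMSO-treated cells and -100% = media-only wells without cells; nearly all actives have a fitted effect of over 55% in size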
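HT-1080-NT fibrosarcoma cells (2HG-overproducing), 750 cells/well in RPMI with 5% FBS, dosed after 2 h and incubated 48 h at 37C. CellTiter-Glo luminescence normalized to DMSO and no-cell wells; concentration-response curves fitted and classed.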
HT1080 IDH1KD tx – qHTS for induction of synthetic lethality in tumor cells producing 2HG: qHTS for the HT-1080-IDH1KD cell line; HT-1080 IDH1 knockdown viability, ATP luminescence, 48 h; Potency, µM (titrated, usually from 46.1 µM), for the others: top-dose activity, negative = toxicity, actives largely listed as cytotoxic; actives 2% (n = 360,000);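 note: 0% = DMSO wells and -100% = cell-free medium wells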
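After a 2 h attachment period, IDH1KD HT-1080 cells took pin-transferred compound for 48 h at 37 °C; ATP-based luminescence after 10 min room-temperature reagent incubation reported viability.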
DT40 TDP1 CPT – qHTS for Inhibitors of human tyrosyl-DNA phosphodiesterase 1 (TDP1): qHTS in cells in presence of CPT; AID 686979, 2013; actives 12% (n = 420,000); Potency, µM (top dose mostly 46.2 µM), for inactives: at the highest dose activity change, negative = growth inhibition, most hits filed as inhibitors; chicken DT40 Tdp1-/-;hTDP1 cells + 20 nM CPT, ATP luminescence, 48 h; note: nearly all actives have a fitted effect of over 55% in size
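Chicken DT40 Tdp1-/- cells complemented with human TDP1, 400 cells/well, exposed to compounds plus 20 nM camptothecin for at least 48 h at 37 C; viability read as ATP content by CellTiter-Glo luminescence.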
KB-3-1 tox – qHTS assay for MDR1-selective chemotherapeutics: Primary screen using the parental adenocarcinoma cell KB-3-1; actives 1.4% (n = 400,000); AID 1347075, 2019; Potency, µM (series often up to 46.1 µM), hits mostly cytotoxic; KB-3-1 viability, CellTiter-Glo ATP luminescence, 72 h; note: nearly all actives have a fitted effect of over 60% in size
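Parental KB-3-1 adenocarcinoma cells in phenol-red-free DMEM with 10% FBS were pin-treated with compounds at several concentrations, incubated 72 h at 37 °C, and viability read by CellTiter-Glo luminescence; concentration-effect curves were fitted after normalization.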
KB-V1 cytotox – qHTS assay for MDR1-selective chemotherapeutics: Primary screen using the drug-selected MDR subline cells KB-V1 | KB-V1 MDR cells viability, CellTiter-Glo, 72 h | Potency, µM (doses to about 46.1 µM), usual class: cytotoxic | actives 3.4% (n = 400,000); note: nearly all actives have a fitted effect of over 60% in size
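KB-V1 cells (P-gp-expressing MDR subline of KB-3-1) in phenol-red-free DMEM with 10% FBS were exposed to library compounds over a concentration series for 72 h at 37 degrees C. Viability read by CellTiter-Glo luminescence; concentration-effect curves fitted after normalization.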
TDP1 cell noCPT – qHTS for Inhibitors of human tyrosyl-DNA phosphodiesterase 1 (TDP1): qHTS in cells in absence of CPT. actives 15% (n = 420,000). DT40 Tdp1-/- hTDP1 cells, no CPT, ATP luminescence, 48 h. Potency, µM (doses to about 46.2 µM), without a hit: at the top dose activity change, negative = growth inhibition, hits mostly inhibitors; note: nearly all actives have a fitted effect of over 55% in size
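No-CPT arm: Tdp1-/-;hTDP1 DT40 cells (400/well) plus compounds, incubated ≥48 hr at 37 °C. Readout CellTiter-Glo luminescence.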
* hit, by the source's call; i = inactive; ? = inconclusive; nt = no result given; [ ] = remark or other dose. Calls come from the whole dose curve; as a rule, active = well fitted curve in the direction sought with a large enough effect; inconclusive = small, poorly fitted or top-dose-only effect, or another doubt; inactive = no such curve, though single readings can be large; an effect the other way counts as inactive or inconclusive. Unless noted, % is set by controls: 0 for no effect and ±100 for the full control effect; potency is the fitted concentration of half-maximal effect.

SMILES	HT1080NT lethal	HT1080 IDH1KD tx	DT40 TDP1 CPT	KB-3-1 tox	KB-V1 cytotox	TDP1 cell noCPT
O=C(c1ccc(CS(=O)c2ccccc2Cl)o1)N1CCN(c2ccccc2)CC1 (stereo unspecified)	?	0.52µM*	0.82µM*	1µM*	?	0.52µM*
COc1ccc(C)cc1N(C(=O)COc1ccccc1)c1nc2ccccc2s1	2%	-10%	?	i	21µM*	?
O=C(NCCc1ccc(Cl)cc1)c1c2c(nc3ccccc13)C(=O)N(C1CCCCC1)C2	nt	nt	15µM*	i	i	15µM*
CC/C=C\C[C@H]1C(=O)CC[C@@H]1CC(=O)O	nt	nt	0%	nt	nt	0%
O=P(COc1ccccc1)(c1ccccc1)c1ccccc1	-4%	3%	-30%	i	15µM*	-27%
CC(Sc1cn(CCNC(=O)c2ccccc2F)c2ccccc12)c1ccccc1 (stereo unspecified)	nt	nt	?	i	i	21µM*
CCn1c2c(c(=O)n3ncc(C(=O)Nc4ccc(OC(F)(F)F)cc4)c13)CN(Cc1ccc(OC)cc1)CC2	nt	nt	?	i	i	23µM*
Cc1cc(C)nc(N2CCCC(C(=O)Nc3ccc4nc(C)c(C)nc4c3)C2)n1 (stereo unspecified)	2%	6%	?	i	?	13µM*
Cc1cccc(-c2noc(CCC(=O)NCc3ccccc3)n2)c1	-7%	-2%	-21%	i	i	-6%
O=C(CCC1N=C2c3ccccc3N=C(SCC(=O)Nc3cccc(Cl)c3)N2C1=O)NCc1ccco1 (stereo unspecified)	nt	nt	?	i	i	?
COc1ccccc1NC(=O)c1cc2n(n1)C(C(F)(F)F)CC(c1ccc3c(c1)OCO3)N2 (stereo unspecified)	-12%	-12%	16µM*	i	i	18µM*
COc1ccc2c(c1)c(C(=O)N/N=C/c1cn(C)c3ccccc13)c(C)n2C	-18%	-2%	?	i	i	?
CC(C)NC(=O)CCCN1C(=O)CCn2nc(-c3cccn3C)cc21	nt	nt	-16%	i	i	4%
CCc1ccc(C(CNC(=O)c2ccc3c(=O)n(-c4ccccc4F)c(=S)[nH]c3c2)N(C)C)cc1 (stereo unspecified)	?	33µM*	?	i	i	23µM*
CCN(CC)c1c2c(c(C#N)c3nc4ccccc4n13)CCC2	2%	6%	-18%	i	3.7µM*	?
Cc1nc(NC(=O)CC(C)C)sc1-c1csc(Nc2ccc(Cl)cc2Cl)n1	?	?	?	i	?	18µM*
COc1ccc(P(=O)(COc2ccc([N+](=O)[O-])cc2)c2ccc(OC)cc2)cc1	-3%	-3%	?	i	4.1µM*	?
CCOc1cc(CNCc2ccncc2)cc(Br)c1OCc1ccc(F)cc1	?	11µM*	10µM*	i	?	11µM*
CCN(CC)C(=O)C1=C(C)N(CCCOC)C(=O)C(CC(=O)NCCCN(C)C)C1 (stereo unspecified)	15%	4%	0%	i	i	6%
CCOc1ccc(NC(=O)CN(Cc2ccccc2)S(=O)(=O)c2ccc3nc(C)sc3c2)cc1	nt	nt	?	i	i	26µM*
CO[C@@H]1CN(C)C(=O)c2cc(NC(=O)Nc3cc(F)ccc3F)ccc2OC[C@H](C)N(C(=O)c2cnccn2)C[C@@H]1C	1%	-3%	?	i	i	?
COc1ccc(C(=O)NCCc2c[nH]c3ccccc23)cc1	1%	-2%	?	i	i	-18%
Cc1ccc(-c2cc3nc(-c4ccccc4)cc(N4CCC5(CC4)OCCO5)n3n2)cc1	-3%	8%	16µM*	i	i	18µM*
COc1cccc(CNC(=O)CN2N=C(c3ccc(C)cc3)CCC2=O)c1	nt	nt	-16%	nt	nt	-20%
Cc1ccc2nc(NC(=S)NC(=O)c3ccco3)sc2c1	15%	21%	5.2µM*	?	?	3.3µM*
SMILES	HT1080NT lethal	HT1080 IDH1KD tx	DT40 TDP1 CPT	KB-3-1 tox	KB-V1 cytotox	TDP1 cell noCPT
CCOC(=O)c1cnc2c(CC)cccc2c1NCCN1CCOCC1	-5%	-3%	?	i	i	23µM*
COc1ccc(-c2ccc(CCC(=O)O)n2-c2ccccc2C(F)(F)F)cc1	nt	nt	?	18µM*	i	?
COc1ccc(C(CNC(=O)Cc2c(F)cccc2Cl)N2CCCCC2)cc1 (stereo unspecified)	1%	12%	-8%	i	i	-9%
CCCNC(=O)C1(C)CCCN(Cc2csc(-c3ccccc3)n2)C1 (stereo unspecified)	-27%	-4%	?	?	i	21µM*
O=C(O)C1CC(=O)N(CCc2ccc(F)cc2)C1 (stereo unspecified)	-4%	-1%	3%	i	i	8%
Cc1cc2cc(CN(Cc3ccco3)C(=S)NCC3CCCO3)c(=O)[nH]c2cc1C (stereo unspecified)	2%	10%	?	i	9.2µM*	21µM*
Cc1c(C(=O)N(Cc2nnc(-c3ccccc3Cl)o2)C2CC2)oc2ccccc12	-10%	-12%	16µM*	i	?	?
O=C(COc1cccc2c1CCN(Cc1ccc(Br)cc1)C2=O)N1CCOCC1	-14%	-2%	?	?	4.1µM*	23µM*
Cn1c2ccccc2c(=O)c2ccc(-c3ccc4c(c3)OCO4)cc21	-18%	-16%	?	?	?	13µM*
COc1c2c(cc3c1C(c1c(O)c4ccccc4oc1=O)N(C)CC3)OCO2 (stereo unspecified)	nt	nt	-11%[9.04 µM]	nt	nt	4%[9.04 µM]
COc1ccc(N2CC(NC(=O)COc3ccccc3F)CC2=O)cc1OC (stereo unspecified)	nt	nt	-23%	i	i	-12%
COc1ccc(/C=C2\COc3ccccc3C2=O)c(OC)c1	?	?	21µM*	?	i	?
Cc1cc(C)c(OCC(=O)N/N=C/c2ccc3c(c2)OCO3)c(C)c1	18µM*	13µM*	2.9µM*	?	i	5.8µM*

Screening data: PubChem, National Center for Advancing Translational Sciences (NCATS)
